Compounds with a hit are over-represented: about 17% of the library has one in this group of screens.
TGFb inhibitor – TGF-b pathway inhibition; HepG2 CAGA-GFP TGF-b/SMAD3 reporter, GFP fluorescence, 18 h; TGF-beta stimulated, 500 pg/mL final; 410,000 compounds, 1.2% hits; AID 588855; Potency, µM (titrated, usually from 46.1 µM), for the others: at the highest dose activity, negative = inhibition, usual class: inhibitors; also: % is scaled to controls: 0 for no effect and ±100 for the full control effect; nearly all actives have a fitted effect of over 65% in size
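Read-out: total well GFP (ex488/em500-530) summed from mean per-cell fluorescence. Cells: HEPG2 CAGA-GFP, 1% FBS DMEM, 18 h at 37 degrees C with 500 pg/mL final TGF-beta. Unstimulated wells served as the full-inhibition control; stimulated DMSO wells = 0%.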
HepG2 viability – counter-screen for TGF-b inhibitors: cytotoxicity in HepG2 cells; AID 588856; HepG2 CAGA-GFP viability, ATP luminescence, 18 h; Potency, µM (doses to about 46.1 µM), for inactives: at the highest dose activity change, negative = cytotoxicity, actives largely listed as cytotoxic; 410,000 compounds, 0.76% hits
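HepG2 CAGA-GFP cells (1000/well, DMEM with 1% FBS) received compound, then TGF-beta at 500 pg/mL final, and were incubated 18 hours at 37 degrees C. Viability was read by CellTiter-Glo luminescence. Media-only wells were set as complete cell-killing and DMSO as no toxicity.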
DT40 TDP1 no CPT – qHTS for Inhibitors of human tyrosyl-DNA phosphodiesterase 1 (TDP1): qHTS in cells in absence of CPT. DT40 Tdp1-/- hTDP1 cells, no CPT, ATP luminescence, 48 h. Potency, µM (highest dose often 46.2 µM), for inactives: at the top dose activity change, negative = growth inhibition, most hits filed as inhibitors. 420,000 compounds, 15% hits. AID 686978, 2013; also: % is scaled to controls: 0 for no effect and ±100 for the full control effect; nearly all actives have a fitted effect of over 55% in size
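No-CPT arm: Tdp1-/-;hTDP1 DT40 cells (400/well) plus compounds, incubated ≥48 hr at 37 °C. Readout CellTiter-Glo luminescence.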
HT1080 IDH1KD tx – toxicity to HT-1080 IDH1 knockdown cells (counter line). HT-1080 IDH1 knockdown viability, ATP luminescence, 48 h. Potency, µM (highest dose often 46.1 µM), without a hit: at the highest dose activity, negative = toxicity, usual class: cytotoxic. 360,000 compounds, 2% hits. AID 686971;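 also: 0% = DMSO wells and -100% = cell-free medium wells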
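Using the IDH1-knockdown HT-1080 line run in the same batch and compound series as the NT line, viability after 48 h at 37 °C was determined by CellTiter-Glo luminescence and expressed as % activity.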
HT1080NT lethal – kills 2HG-producing HT-1080-NT fibrosarcoma cells | HT-1080-NT fibrosarcoma viability, CellTiter-Glo ATP luminescence, 48 h | Potency, µM (titrated, usually from 46.1 µM), without a hit: at the highest dose activity, negative = less viability, most hits filed as cytotoxic | 360,000 compounds, 1.6% hits;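 also: NT is the 2HG producing partner of a matched IDH1 knockdown line; 0% = DMSO-treated cells and -100% = media-only wells without cells; nearly all actives have a fitted effect of over 55% in size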
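Compounds were tested in concentration-response format on HT-1080-NT cells for 48 hours at 37 degrees C. Cell viability came from CellTiter-Glo luminescence; curves were classified by r2, response magnitude and activity.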
DT40 TDP1 CPT – DT40-hTDP1 cell growth loss with CPT | chicken DT40 Tdp1-/-;hTDP1 cells + 20 nM CPT, ATP luminescence, 48 h | Potency, µM (titrated, usually from 46.2 µM), for inactives: top-dose activity change, negative = growth inhibition, most hits filed as inhibitors | 420,000 compounds, 12% hits | AID 686979; also: % is scaled to controls: 0 for no effect and ±100 for the full control effect; nearly all actives have a fitted effect of over 55% in size
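Cell growth measured by CellTiter-Glo luminescence after a minimum 48 h, 37 C compound exposure with 20 nM CPT in Tdp1-knockout DT40 cells stably expressing hTDP1, seeded 400/well; qHTS titration format.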
* marks the source's active call; other numbers are inactive results; ? = inconclusive; . = no result given; ! = a repeat was not active; [ ] = dose if it differs, or a comment. Calls follow the shape of the dose curve; as a rule, active = well fitted curve in the direction sought with a large enough effect; inconclusive = small, poorly fitted or top-dose-only effect, or another doubt; inactive = no such curve, though single readings can be large; an effect the other way counts as inactive or inconclusive. Potency is read from the fitted curve at half-maximal effect.

SMILES | TGFb inhibitor | HepG2 viability | DT40 TDP1 no CPT | HT1080 IDH1KD tx | HT1080NT lethal | DT40 TDP1 CPT
CCc1ccc(C(=O)c2cnc3ccc(OC)cc3c2N2CCN(CC)CC2)cc1 | -0.7% | -5.5% | ? | -16.8% | -0.6% | ?
C=CCNc1ncnc2c1cnn2-c1ccc(C)cc1C | 2.9% | -3.8% | ? | 2.0% | -3.0% | -4.2%
Cc1ccc(-c2csc(N3CCC(C(N)=O)(N4CCCCC4)CC3)n2)cc1 | 7.8% | 1.8% | 20.6µM* | 7.1% | 6.2% | ?
Cc1ccc(COc2ccc(-c3cc(C(F)(F)F)n4nc(C)cc4n3)cc2)cc1 | -1.1% | -10.3% | -8.0% | . | . | -21.4%
O=C(NCCCN1CCN(c2ccc(F)cc2)CC1)c1ccc2nc(CCc3ccccc3)oc2c1 | 13.5% | -1.6% | ? | . | . | ?
COc1ccc(N(C(C)=O)S(=O)(=O)c2cccc3cccnc23)cc1 | 3.5% | -6.6% | -29.3% | 20.1% | 3.9% | -23.1%
CCOC(=O)c1[nH]c2ccc(OC)cc2c1NC(=S)N1CCN(c2ccccc2OC)CC1 | ? | -12.3% | 8.2µM* | 13µM* | ? | 5.17µM*
COc1ccc2c(c1)c(C(=O)N/N=C/c1ccc(O)c(O)c1)c(C)n2C | 0.3% | -5.6% | 25.9µM* | -24.0% | -16.2% | ?
CCCCCCCCN1C(=O)[C@H](CC(=O)N2CCSCC2)C[C@@]2(C(=O)OCC)CCCC=C12 | . | . | 20.6µM* | ? | ? | 20.6µM*
OCC1(Cc2cccc(Cl)c2)CCCN(Cc2sc(N3CCCC3)nc2Cl)C1 (stereo not drawn) | ? | -38.2% | 18.4µM* | -9.4% | -4.7% | 20.6µM*
COCCNC(=S)N/N=C(\C)c1ccccc1F | 2.3% | 0.0% | ? | 21.4% | 13.1% | ?
Cc1cc(C)n2c(NC3CCCCC3)c(-c3ccc(F)cc3)nc2n1 | . | . | ? | 7.8% | -0.6% | ?
Nc1c(C(=O)NCC2CCCO2)sc2nc3c(c(-c4ccco4)c12)CC/C3=C\c1ccco1 (stereo not drawn) | 17.8µM* | 5.6% | 25.9µM* | 0.2% | -1.9% | ?
O=C(Oc1ccc(Cl)cc1)N1CCCCC1 | ? | 6.1% | -14.5% | 0.3% | 7.1% | -17.5%
C=C1CC2C(=O)N(Cc3cc(OC)ccc3OC)C(C(=O)OCC)C1N2C (stereo not drawn) | 2.5% | -25.8% | . | . | . | .
Cc1cccc2sc(N(CCCN(C)C)C(=O)CCc3ccccc3)nc12 | 12.6µM* | -109.8% | ? | 0.2% | -28.0% | 25.9µM*
Cc1ccccc1NC(=O)c1sc2nc3c(c(-c4ccco4)c2c1N)CCC3 | 0.0% | 2.0% | ? | 15.7% | 19.2% | ?
CCOc1cc(CNc2ccc3c(c2)OCCO3)cc(Br)c1OC | ? | -17.4% | 1.16µM* | 1.46µM* | 2.31µM* | 0.517µM*
CCOC(=O)N1CCC(Nc2cc(C)nc3c(-c4ccccc4OC)c(C)nn23)CC1 | -26.7% | -40.9% | 9.2µM* | -16.5% | -5.8% | 5.8µM*
CCN(CC)CCn1c(=N)n(CC(O)c2ccc(OC)c(OC)c2)c2ccccc21 (stereo not drawn) | -5.6% | -12.9% | 2.3% | -13.3% | -13.4% | -22.0%
Nc1cc(N)c(OCC(F)(F)F)cc1OCC(F)(F)F | ? | -66.8% | 9.2µM* | -5.7% | -3.0% | 2.59µM*
COc1ccccc1Cn1cc(C(=O)c2ccc(Cl)cc2)c(=O)c2ccccc21 | ? | -92.1% | 14.6µM* | . | . | 23.1µM*
CCc1nc(SCC(=O)N2c3ccccc3Sc3ccccc32)c2ccccc2n1 | 0.7% | -10.1% | 14.6µM* | 8.8% | 2.4% | ?
CCOC(CNC(=O)C1CCN(S(=O)(=O)c2ccc3nc4c(c(C(=O)O)c3c2)CCCCC4)CC1)OCC | 4.9% | 3.9% | 7.7% | 7.2% | 3.4% | 0.0%
CCOc1ccc(N=c2scc(-c3ccc(OC)cc3)n2CCO)cc1 | 0.0% | -31.6% | ? | -16.5% | -23.4% | 9.2µM*
SMILES | TGFb inhibitor | HepG2 viability | DT40 TDP1 no CPT | HT1080 IDH1KD tx | HT1080NT lethal | DT40 TDP1 CPT
O=C(NCc1cccnc1)c1ccc(COc2ccccc2Br)cc1 | -18.5% | -13.4% | ? | -25.4% | -5.4% | 7.2%
O=C(c1nnsc1S(=O)c1ccc(Cl)cc1)N1CCOCC1 (stereo not drawn) | ? | -98.0% | 0.82µM* | ? | 13µM* | 0.461µM*
CC1CCC2(C(=O)O)CCC3(C)C(=CCC4C3(C)CCC3[C@@]4(C)CC(O)C(O)[C@@]3(C)CO)C2C1C (stereo partly drawn) | . | . | -14.6% | . | . | 3.8%
CCCOc1ccc(CNC(=O)CN2C(=O)c3cccnc3Oc3ccc(C)cc32)cc1 | 0.0% | -19.2% | ? | . | . | 23.1µM*
O=C(CCSCc1cccc(Cl)c1)NCCc1ccccc1 | ? | 6.6% | -29.5% | 21.7% | 10.6% | -10.9%
CNc1ccc(/C=C(\C#N)c2ccccn2)cc1[N+](=O)[O-] | 0.9% | 1.7% | -17.0% | 11.7% | -6.6% | -0.6%
CCOC(=O)c1c(S(=O)(=O)N2CCC(C(=O)NCc3ccc(F)cc3)CC2)c(C)n(C)c1C | -3.7% | -20.1% | -12.1% | . | . | -19.5%
O=C(NC1CCCCC1)C(c1ccncc1)N(C(=O)c1csnn1)c1ccccc1 (stereo not drawn) | -2.6% | -19.7% | -15.5% | 17.4% | -0.4% | 9.5%
CC(C)OCCCNC(=O)c1cc(-c2cccnc2)nc2ccccc12 | -1.2% | 2.8% | -14.4% | 6.4% | 4.4% | ?
COc1ccc2cc(CN(C(=O)Nc3ccccc3)C3CCCC3)c(=O)[nH]c2c1 | 5.3% | -15.5% | -18.6% | -24.8% | -13.7% | ?
O=C(Nc1nn(Cc2ccc(Cl)cc2)cc1Br)c1ccc(COc2ccccc2Cl)o1 | ? | -4.4% | 25.9µM* | -19.8% | -13.1% | 25.9µM*
Cc1cccc(NC(=O)C2CCN(S(=O)(=O)c3ccc4[nH]c5c(c4c3)CCCCC5)CC2)c1 | ? | -7.3% | ? | . | . | 20.6µM*
COc1ccc(C(=O)Oc2cc(/C=N/NC(N)=S)ccc2OC)cc1 | ? | -15.5% | -25.9% | -2.5% | 1.3% | -4.7%
Cc1sc(C(C2C(=O)CC(C)(C)CC2=O)C2C(=O)CC(C)(C)CC2=O)cc1[N+](=O)[O-] | ? | -45.7% | 23.1µM* | -5.4% | -17.4% | ?
Cc1ccc(C(=O)Nc2sc3c(c2C(=O)O)CCC(C)C3)o1 (stereo not drawn) | 22.2% | -3.9% | 20.6µM* | ? | ? | ?
CC(O)CNc1nc2c(c(=O)n(C)c(=O)n2C)n1C/C=C/c1ccccc1 (stereo not drawn) | -17.7% | -30.4% | 9.2µM* | -3.5% | 5.3% | 8.2µM*
Cc1ccc(-c2csc(N3CCC(C(N)=O)CC3)n2)cc1 | -20.6% | -15.7% | . | . | . | .

Compound activity from PubChem.
